# In paper PMC7819943, “Rice protein-binding microarrays: a tool to detect cis-acting elements near promoter regions in rice”:
# Over roughly 35,000 sequences, “fluorescence intensity (a.u.)” has its median near 10,000; the highest 2% begin near 52,000. The entries come from a sample that favours the highest values as a whole.
# Target: T1, OsWOX13 (Oryza sativa, UniProt Q5QMM3 1-267)
# T1 sequence: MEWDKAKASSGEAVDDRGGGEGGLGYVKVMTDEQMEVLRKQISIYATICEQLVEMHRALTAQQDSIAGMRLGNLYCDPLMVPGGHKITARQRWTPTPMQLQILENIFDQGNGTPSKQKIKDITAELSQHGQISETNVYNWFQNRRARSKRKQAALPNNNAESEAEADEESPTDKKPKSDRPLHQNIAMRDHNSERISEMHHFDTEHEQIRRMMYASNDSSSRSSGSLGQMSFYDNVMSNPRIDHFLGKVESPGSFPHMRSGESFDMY
# Assay: protein-binding microarray (RPBM); PBS, 2% BSA, 51.3 ng/ul salmon testes DNA, 50 uM zinc acetate, 200 nM TF, 25 C, 1 h; high values mean tight binding
# Conditions: protein: recombinant; tags: N-terminal polyhistidine and DsRed monomer fusion (pET32a); label: CyDye5-dUTP incorporated in the synthesized complementary strand; 3' TTTTT single-stranded linker to array surface; dsDNA, one strand shown
# Method in brief: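 Binding signal is defined as the fluorescence intensity of each feature in arbitrary units, read on an Axon 4000B scanner. Transcription factors with N-terminal polyhistidine and DsRed fusions came from E. coli BL21-CodonPlus and were purified on Ni–NTA. They were incubated at 200 nM for 1 h at 25 °C on a custom Agilent array that had been made double-stranded with Cy5-dUTP, with 50 µM zinc acetate present, and the array was washed.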
row,Sequence,binding signal
1,GTAGTTAATTGTAAACACTGTACTAAGCAGTATACATTTTCGGAGTCACCTAGTGCAG,20300 fluorescence intensity (a.u.)
2,GTGCATCACCAATCAAAACAGGAGGTGTTTGGAACTCCGTCGGAGTCACCTAGTGCAG,3870 fluorescence intensity (a.u.)
3,CATGATGATAGTGATAGCAACTCAAGCAATACTAACGCACCGGAGTCACCTAGTGCAG,14700 fluorescence intensity (a.u.)
4,TTGCAATTGCCAATTTCTTTATTATATTGTTGGTTTAACTCGGAGTCACCTAGTGCAG,16700 fluorescence intensity (a.u.)
5,CAAGAAATGACTTAATTAGAAAACCTCTTTGGAGCACCCACGGAGTCACCTAGTGCAG,11000 fluorescence intensity (a.u.)
6,CCCAATTGGTGATTAGATAATCCTGTCACTTTCTTCAAGTCGGAGTCACCTAGTGCAG,54100 fluorescence intensity (a.u.)
7,TTATTTATCAGTCTGATTTTATATAATGTAATATTATGCACGGAGTCACCTAGTGCAG,3150 fluorescence intensity (a.u.)
8,AGCTGATCTATCCAAATTGGTGAAACTAATTGTAAATTCTCGGAGTCACCTAGTGCAG,11000 fluorescence intensity (a.u.)
9,TGTGACATTTCCAATCACTAATTGATCAATTGCACAACAACGGAGTCACCTAGTGCAG,38100 fluorescence intensity (a.u.)
10,TACTATCAACTCTGTTAAAATTGAAGAATTTTGACTAAAACGGAGTCACCTAGTGCAG,3310 fluorescence intensity (a.u.)
11,GTACTAGTATTATTGATTGATACACTTGTGATGTCATGCCCGGAGTCACCTAGTGCAG,30900 fluorescence intensity (a.u.)
12,AAATTCCGAATTTGATTCTTAATTAAGGCGAGCTATTCACCGGAGTCACCTAGTGCAG,3490 fluorescence intensity (a.u.)
13,CCTTAATTAATTAATTTCTAGATCTCAAGAGGGCAACAGACGGAGTCACCTAGTGCAG,57200 fluorescence intensity (a.u.)
14,TTCATTAATCACAGATTCAATTTGCTCCTATATATAATCCCGGAGTCACCTAGTGCAG,12700 fluorescence intensity (a.u.)
15,CAGATAATTAGCTACCTGTTTAATAGATCATCTTGATCATCGGAGTCACCTAGTGCAG,53400 fluorescence intensity (a.u.)
16,TATGTTCTTGATTTGTCCTGTTACATTGCTGACATATGTGCGGAGTCACCTAGTGCAG,8650 fluorescence intensity (a.u.)
17,TGCATGAATTGATCAACAAGACAAAAGTTACAAAACATGTCGGAGTCACCTAGTGCAG,4160 fluorescence intensity (a.u.)
18,AAACTAACCAGGATCTGGTAATTGGAACGATCCCCATTCCCGGAGTCACCTAGTGCAG,4390 fluorescence intensity (a.u.)
19,TAATCGTATTAATTGATCAACAGGCTAGGCCAGCCAAACACGGAGTCACCTAGTGCAG,13200 fluorescence intensity (a.u.)
20,TTGATCTGATTAATTAACTGATCAGACGGGTCGACGGGACCGGAGTCACCTAGTGCAG,55700 fluorescence intensity (a.u.)
21,TTGGTGATATTGATGGAGCATGTTTTATTTGATAGAATAGCGGAGTCACCTAGTGCAG,3390 fluorescence intensity (a.u.)

row,Sequence,binding signal
1,TTAATTCTATCTAGTAGTAGAGTTAGTTATTTATATATTACGGAGTCACCTAGTGCAG,5310 fluorescence intensity (a.u.)
2,ATCAATTTTAAAATTAAATTTTAATTTTAAATTTTGAATTCGGAGTCACCTAGTGCAG,26900 fluorescence intensity (a.u.)
3,TATTGATATGATTTAAATTGTCCTTGGTCTTGGTGTATAACGGAGTCACCTAGTGCAG,40700 fluorescence intensity (a.u.)
4,CGTAAATTTTCAATAAAATTTTAGTGAAATCAGGAATATGCGGAGTCACCTAGTGCAG,17500 fluorescence intensity (a.u.)
5,CTTAACTGTAACACTATTGCGTTGATTACTTCTACTTATTCGGAGTCACCTAGTGCAG,15200 fluorescence intensity (a.u.)
6,CTTGATTTATTGATTGATTAATAAAACATTTTATTTCCAACGGAGTCACCTAGTGCAG,56900 fluorescence intensity (a.u.)
7,CTATTGATTGTTGGCGAGCATGTTCTTATCCAGTTGACTTCGGAGTCACCTAGTGCAG,33100 fluorescence intensity (a.u.)
8,ATTTGATCTGATTTGATTAATTTTGCATGCACGCGAATGGCGGAGTCACCTAGTGCAG,61700 fluorescence intensity (a.u.)
9,TTCACAAATTTTGATGCGATGATTAGCTAAGGCATGTTCGCGGAGTCACCTAGTGCAG,23500 fluorescence intensity (a.u.)
10,TCTGATTGATGATGACGATGATGGCGGCTGTGCAGCTGAACGGAGTCACCTAGTGCAG,47600 fluorescence intensity (a.u.)
11,TACATCACTAATCACGTTGCTTCGATGACACCTCCTTCTTCGGAGTCACCTAGTGCAG,7440 fluorescence intensity (a.u.)
12,CCACCTCTAATGAAGAGGTGATTGCAACCATTCATCTCTTCGGAGTCACCTAGTGCAG,12000 fluorescence intensity (a.u.)
13,CTTAAACAAATGATAGTACGATCCCATCTGATTGGGTGTTCGGAGTCACCTAGTGCAG,7540 fluorescence intensity (a.u.)
14,GTACTTGATAGTTCAGTGATAAGGGGTGTGATTTCAACCCCGGAGTCACCTAGTGCAG,4490 fluorescence intensity (a.u.)
15,CCCAAATAGAAGTAGAATTGAGACACTGAGTGGTGCAAAGCGGAGTCACCTAGTGCAG,3400 fluorescence intensity (a.u.)
16,TAGGATTATGTTGGTGATGATGATGACTAGTGTGCCTGAACGGAGTCACCTAGTGCAG,4220 fluorescence intensity (a.u.)
17,ATGAATTAGATTAGATGTATATTTGAGGGAGTTAAAGTGGCGGAGTCACCTAGTGCAG,20800 fluorescence intensity (a.u.)
18,AACTGATATGTAGGGTATGATTGTAATGAAATTACGATTGCGGAGTCACCTAGTGCAG,10700 fluorescence intensity (a.u.)
19,CTGGATTGGTGATTGATTATCCGAGCAAGCAAAGACGATGCGGAGTCACCTAGTGCAG,63800 fluorescence intensity (a.u.)
20,CAAAATCAATCAATCAATCCAGCCCTGCCCTCCTTTCGGTCGGAGTCACCTAGTGCAG,57900 fluorescence intensity (a.u.)
21,TGGAAGTCAAGTCACTAATTGGAAGAAGATGGTGATAATGCGGAGTCACCTAGTGCAG,16600 fluorescence intensity (a.u.)
